Screen size: about 290,000 compounds; about 2,100 (0.72%) were called active. Where a call stands in place of a potency, no number is given. Another 4% or so got no clear call; they are omitted. The call rests on the fitted dose curve; in most records, active means well fitted inhibition curve with a large enough effect; inconclusive means small, poorly fitted or top-dose-only effect, or effect the other way; inactive means flat fitted curve, though single readings scatter. The full list was thinned out, with actives kept by preference.
Target: Fructose-bisphosphate aldolase (Giardia intestinalis (strain ATCC 50803 / WB clone C6)) (UniProt A8B2U2)
Assay: qHTS Assay for Inhibitors of Fructose-1,6-bisphosphate Aldolase from Giardia Lamblia; further: nearly all actives have a fitted effect of over 55% in size
Settings: purified Giardia FBPA; series mostly up to 59.6 µM
From the text: Assay Provider: Osnat Herzberg, University of Maryland
The objective of this project is to obtain compounds that inhibit Giardia lamblia growth. G. lamblia is a human pathogen which afflicts impoverished nations; it is the most common cause of outbreaks of diarrhea in the United States. During the course of our study of potential drug targets in Giardia, we have identified the Class II (Zn2+ functions in electrophilic catalysis) fructose-1,6-bisphosphate aldolase (FBPA) as an excellent candidate for drug targeting. FBPA is a key glycolytic pathway enzyme, essential for G. lamblia survival. The human FBPA belongs to the Class I aldolases, which have a different substrate binding site structure and a radically different catalytic mechanism (employing a lysine-Schiff base intermediate). Therefore, affinity-based or mechanism-based inhibitors of the Giardia FBPA are expected not to interfere with the catalytic function of the human FBPA.
A glyceraldehyde-3-phosphate dehydrogenase/triose phosphate isomerase/NAD/arsenate coupled assay was adapted to the 1536-well HTP format for use in the primary screen. This was done by coupling it to a diaphorase/resazurin/resorufin reaction that can be monitored by fluorescence (excitation, 544 nm; emission, 590 nm). Compounds identified in this screen will be further evaluated by coupling the glycerol-3-phosphate/triose phosphate isomerase/NADH assay to a phenazine methosulfate/tetranitroblue tetrazolium color reaction. False positives due to the dehydrogenases and diaphorase inhibition will be eliminated, and selectivity assay will triage inhibitors of mammalian triose phosphate isomerase and the Class I FBPA. G. lamblia FBPA inhibitors identified by the in vitro analyses will be examined for growth inhibition of Giardia trophozoites, and for cytotoxicity in human cells.
Step,Parameter,Value,Description
1,Enzyme reagent,2 uL,40 nM FBPA
2,Compound,23 nL,3.68 nM-57.5 uM final concentration
3,Time,10 min,RT Incubation
4,Substrate/detection Reagent,2 uL,Substrate + enzyme coupling system + AmpLite Red kit
5,Time,20 min,RT Incubation
6,Detector,525 nm/598 nm (Fluorescence),ViewLux Fluorescence Read (Read 1)
1,Medium-binding black solid-bottom Kalypsys plates. FRD or Kalypsys dispenser, 2 uL of FBPA enzyme. Bottle kept at 4C.
2,Compound Library (10 mM ,1:5 dilution). Pin-transferred for a [final] range of 3.68 nM-57.5 uM.
4,FRD or Kalypsys dispenser, 2 uL of reaction mixture. Bottle kept at 4C and covered in foil to protect from light.
6,ViewLux Protocol 1194; Excitation filter wheel A (525/20 Pol; BODIPY TMR FP), Emission filter wheel B (598/25 S; BODIPY TMR FP S).
Keywords: Fructose-bisphosphate aldolase, FBPA , Giardia lamblia , Giardia, HTS, Inhibitors
Potency means the concentration at half of the fitted maximal effect.

Chain of Fructose-bisphosphate aldolase (Giardia intestinalis (strain ATCC 50803 / WB clone C6)) (A8B2U2 whole entry, looked up): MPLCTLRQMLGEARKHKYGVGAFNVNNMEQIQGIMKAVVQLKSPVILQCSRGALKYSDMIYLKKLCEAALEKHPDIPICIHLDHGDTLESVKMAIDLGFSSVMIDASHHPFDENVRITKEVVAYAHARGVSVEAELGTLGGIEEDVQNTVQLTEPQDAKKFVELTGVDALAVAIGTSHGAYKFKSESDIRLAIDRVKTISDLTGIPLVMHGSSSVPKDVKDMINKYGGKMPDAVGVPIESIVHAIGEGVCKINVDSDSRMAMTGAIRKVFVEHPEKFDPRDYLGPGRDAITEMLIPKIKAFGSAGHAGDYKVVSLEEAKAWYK

| SMILES | Potency |
| --- | --- |
| C=CCCN(C(Cc1ccccc1)C(=O)OC)S(=O)(=O)c1cc(Br)ccc1Br (centres undefined) | inactive |
| Brc1ccc(OCCn2ccnc2)cc1 | inactive |
| CCCNC(=O)c1ccc(N2CCC3(CC2)CC(c2ccc(Cl)cc2)=NO3)c([N+](=O)[O-])c1 | inactive |
| Oc1c(C=Nc2cccc3nsnc23)ccc2ccccc12 | 5 µM (active) |
| COC(=O)C1=CN(c2ccc(F)c(F)c2)C=C(C(=O)OC)C1c1ccc([N+](=O)[O-])cc1 | inactive |
| COc1ccc(S(=O)(=O)NCCc2c[nH]c3ccccc23)cc1OC | inactive |
| C/C(=N\NC(=O)c1cccnc1)c1ccc(-c2ccccc2)cc1 | inactive |
| C=CCc1cc(C)ccc1OCCCn1ccnc1 | 25.1 µM (active) |
| CCOc1cccc(NC(=O)C2CCCN(S(=O)(=O)c3ccc(OC)cc3)C2)c1 (centres undefined) | inactive |
| Cc1cc(C)cc(N(CC(=O)NC2CCCC2)C(=O)CCC(=O)Nc2nccs2)c1 | inactive |
| CN1CCN(CCCCOc2ccccc2-c2ccccc2)CC1 | 19.9 µM (active) |
| Cc1cc(=O)[nH]c(SCC(=O)Nc2ccc(Br)cc2)n1 | inactive |
| Cc1cc(C)c2c(=O)[nH]c(SCC(=O)Nc3ccc(Br)cc3)nc2n1 | 31.6 µM (active) |
| COc1cc(C(=S)N2CCOCC2)cc(OC)c1OC(=O)c1ccc([N+](=O)[O-])cc1[N+](=O)[O-] | inactive |
| Cc1ccc(S(=O)(=O)NNC(=S)NC(C)(C)C)cc1 | 11.2 µM (active) |
| COCCCNCCOCCOc1ccc(Cl)cc1Br | inactive |
| CC(=O)NCCC(=O)Nc1cc(S(=O)(=O)N2CCOCC2)ccc1N1CCOCC1 | inactive |
| O=C(c1ccccc1)N1CCN(C(=O)c2cc3nc(-c4ccccc4)cc(C(F)(F)F)n3n2)CC1 | inactive |
| COc1cc(NC(=O)NCC2CCN(Cc3ccc(C)cc3)CC2)cc(OC)c1OC | inactive |
| CC/C(=N\NC(=O)c1c(C)nc2ccccn12)c1ccc(Cl)cc1 | inactive |
| CCCCOC(=O)Nc1nnc(CC(=O)NCc2ccccc2)s1 | inactive |
| COc1ccc(CNC(=O)[C@H](Cc2c[nH]c3ccccc23)NC(C)=O)cc1OC | inactive |

| SMILES | Potency |
| --- | --- |
| Cc1ccccc1NC(=O)C1CCN(C(=O)NC2CCCCC2)CC1 | inactive |
| Cc1cc(C(=O)N/N=C/c2ccc(N3CCOCC3)cc2)c(C)o1 | inactive |
| COc1ccc(CNC(=O)c2cc(=O)c3c(C)cc(C)cc3o2)cc1 | inactive |
| CCNC(=O)N1CCCC(C(=O)c2ccc(-c3ccccc3)cc2)C1 (centres undefined) | inactive |
| CNC(=S)N/N=C/c1ccc(N2CCOCC2)s1 | 12.6 µM (active) |
| Cc1ccc(CC2CC(=O)N(c3nc(C)cc(C)n3)C2=O)cc1 (centres undefined) | inactive |
| O=C(Nc1ccccc1)/C(=C\c1ccco1)NC(=O)c1ccco1 | inactive |
| Cn1c(SCC(=O)N/N=C/c2ccc(O)c(O)c2)nc2ccccc21 | inactive |
| O=c1[nH]c(=O)n(-c2ccccc2)c(O)c1C=NC12CN3CN(CN(C3)C1)C2 | inactive |
| COC(=O)N1CCC2(CCCN(Cc3ccccc3OC)C2)CC1 | inactive |
| Cc1ccc(O)c(/C=N/NC(=O)COc2ccc3c(C)cc(=O)oc3c2)c1 | inactive |
| COc1ccc(C2c3[nH]c4ccccc4c3C[C@H]3C(=O)N(CC(C)C)CC(=O)N23)c(OC)c1 (some centres undefined) | inactive |
| Clc1cccc(CN2COc3c(cc(Cl)c4cccnc34)C2)c1 | 17.7 µM (active) |
| COc1ccccc1-c1nnc(NC(=O)c2ccc3ncsc3c2)o1 | inactive |
| CCOC(=O)[C@@H]1[C@H]2COc3cc(OC)ccc3[C@@H]2N2C(=O)N(c3cccc(C)c3)C(=O)[C@@]12C | inactive |
| CCN(CC(=O)Nc1ccc(Cl)c(S(=O)(=O)N(C)C)c1)Cc1nc2ccccc2c(=O)[nH]1 | inactive |
| Cc1ccc(S(=O)(=O)N(CCCN(C)C)Cc2ccc3c(c2)OCO3)cc1 | inactive |
| O=C(Nc1ccc(O)cc1)c1ccc(NC(=O)c2ccco2)cc1 | inactive |
| Cn1c(=O)n(C)c2cc(S(=O)(=O)Nc3ccc(F)cc3)ccc21 | inactive |
| Cc1ccc(CNC(=O)C2CCCN2S(=O)(=O)c2ccc3c(c2)C(C)(C)C(=O)N3C)cc1 (centres undefined) | inactive |
| CN(Cc1ccccc1)C(=O)c1cccc(C(=O)N(C)Cc2ccccc2)c1 | inactive |
| COc1ccc(CNCCc2c[nH]c3ccccc23)cc1OC | 17.8 µM (active) |

| SMILES | Potency |
| --- | --- |
| CS(=O)(=O)N1CCN(C(=O)Cc2ccccc2)CC1 | inactive |
| Cn1c(CCCOc2ccc(Cl)cc2Cl)n[nH]c1=S | inactive |
| Cc1cccc(-c2nnc(SCC(=O)O)n2Cc2ccccc2)c1 | 15.8 µM (active) |
| COc1ccccc1NC(=O)N1C[C@@H]2C[C@@H](C1)c1cccc(=O)n1C2 | inactive |
| Cc1ccc(C(=O)NC2CCN(C(=O)Nc3ccc(F)cc3)CC2)cc1 | inactive |
| CO/N=C(\C(=O)N[C@@H]1C(=O)N2C(C(=O)O)=C(COC(C)=O)CS[C@H]12)c1csc(N)n1 (stereo in doubt) | inactive |
| Cc1ccc2c(Cl)c(C(=O)NCCCn3ccnc3)sc2c1 | inactive |
| CCN1CCN(C(=O)C2CCCN(S(=O)(=O)c3ccc(OC)c(OC)c3)C2)CC1 (centres undefined) | inactive |
| O=c1oc2ccccc2c(CNc2ccccc2)c1[N+](=O)[O-] | inactive |
| CC[C@]1(c2ccccc2OC)C(=O)N(C(=O)OC)N1C(=O)OC | inactive |
| Cc1ccc(SCCSc2ncccn2)cc1 | inactive |
| C/C(=N\NC(=O)c1cccc([N+](=O)[O-])c1)c1cccnc1 | inactive |
| COc1ccccc1-c1nnc(NC(=O)c2cccc(N3C(=O)CCC3=O)c2)o1 | inactive |
| COc1cccc(C(=O)N2C[C@H]3C[C@@H](C2)c2cccc(=O)n2C3)c1 | inactive |
| COc1ccc(C2Oc3c(I)c(OC)cc(OC)c3CC2O)cc1OC (centres undefined) | inactive |
| O=S(=O)(Nc1ccc2nc(-c3ccco3)[nH]c2c1)c1ccccc1 | 19.9 µM (active) |
| c1ccc2c(c1)CCc1snnc1-2 | inactive |
| O=C(NC(=S)Nc1ccc(Cl)cc1Cl)C1CC1 | inactive |
| Cc1ccc(C(=O)Nc2nnc(C3=COCCO3)o2)cc1C | 31.6 µM (active) |
| C=CCNC(=S)N/N=C/c1ccc(C)s1 | inactive |
| CCc1ccc2c(c1)C(c1ccc([N+](=O)[O-])cc1)=NNC(c1ccccc1)=N2 | inactive |
| COc1cc(NC(=O)C2=CC(c3ccc(C)cc3)=NS(=O)(=O)N2C)cc(OC)c1OC | inactive |

| SMILES | Potency |
| --- | --- |
| CC(=O)NC1CCN(CC(=O)Nc2nccs2)CC1 | 10 µM (active) |
| O=C(NC(=S)N1C[C@H]2C[C@H](C1)c1cccc(=O)n1C2)c1ccc(F)cc1 | 7.94 µM (active) |
| Cc1cccc(-n2c(O)c(C=Nc3ccccc3N)c(=O)[nH]c2=O)c1 | inactive |
| O=C(O)c1c(NC(=O)N2CCCC2)sc2c1CCCC2 | inactive |
| Cc1cc(F)ccc1NC(=S)NCCc1ccccc1 | inactive |
| Cc1ccc(C(=O)Nc2cccc3ncccc23)cc1[N+](=O)[O-] | inactive |
| CC(NC(=O)Cn1cc(C(F)(F)F)cc(Cl)c1=O)c1ccccc1 (centres undefined) | inactive |
| NC(=O)CC(NC(=O)Cc1ccc(Br)cc1)c1ccc(NC2CC3CCC2C3)c([N+](=O)[O-])c1 (centres undefined) | inactive |
| CC1CCCN(CCOCCOc2ccccc2-c2ccccc2)C1 (centres undefined) | inactive |
| CN=C1S/C(=C\c2ccc(Sc3ccc(Cl)cc3)o2)C(=O)N1C | inactive |
| CNC(=O)C(=O)N/N=C/c1ccccn1 | inactive |
| Cc1c(C)c(C)c2[nH]c(=S)[nH]c2c1C | inactive |
| CCc1nnc(NC(=O)CSc2nnc(-c3ccncc3)n2Cc2ccccc2)s1 | inactive |
| CN(C)CCOc1ccc(Cl)cc1C(C)(C)C | 14.1 µM (active) |
| CCOc1ccc(N(CC(=O)NCCc2ccc(F)cc2)S(=O)(=O)c2ccccc2)cc1 | inactive |
| O=c1[nH]c(=S)[nH]c2[nH]c(=S)[nH]c12 | 12.6 µM (active) |
| CC1C(=O)N(Cc2ccccc2)c2ccccc2N1C(=O)c1ccccc1 (centres undefined) | inactive |
| O=C(NC(=S)Nc1ncccn1)c1ccccc1Br | 3.98 µM (active) |
| CCN(CC(=O)Nc1cccc(S(N)(=O)=O)c1)Cc1nc2ccccc2c(=O)[nH]1 | inactive |
| COc1ccc(C(=O)CC(=O)c2ccc(C)cc2)c(O)c1 | inactive |
| Cc1nnc(SCC2=C(C(=O)O)N3C(=O)C(NC(=O)Cn4nc(C)c(Cl)c4C)C3SC2)s1 (centres undefined) | 22.3 µM (active) |
| O=C(NC(=S)Nc1ccc(S(=O)(=O)Nc2ncccn2)cc1)c1cccc(Br)c1 | inactive |

| SMILES | Potency |
| --- | --- |
| C/C(=N\NC(N)=S)c1cccnc1 | 15.8 µM (active) |
| COC(=O)c1cc(S(=O)(=O)N2CCN(c3cc(C)ccc3C)CC2)c[nH]1 | inactive |
| CCS(=O)(=O)Nc1ccc(C(=O)NCCSc2ccccc2)cc1 | inactive |
| COc1ccccc1CN1CCN(C(=O)Cc2ccccc2)CC1 | 17.8 µM (active) |
| Cc1ccc(OCCCCc2c(C)n[nH]c2C)cc1 | 20 µM (active) |
| O=C(N/N=C/c1ccccn1)c1cccnc1 | 4.46 µM (active) |
| CCOC(=O)N1CCC(NC(=O)c2ccc3nc(N4CCOCC4)sc3c2)CC1 | inactive |
| COc1ccccc1CCNS(=O)(=O)c1cn(C)nc1C | inactive |
| COC(=O)CC1=NN(c2nc(C)cc(C)n2)C(=O)C1 | 5.61 µM (active) |
| CCCC1=Nc2cc(C(=O)NCCN3CCCC3)ccc2Sc2ccccc21 | inactive |
| Cc1ccc(OCC(=O)Nc2ccc3oc(=O)ccc3c2)cc1C | inactive |
| COc1ccccc1CN1CC2(CCN(S(=O)(=O)c3ccccc3)CC2)C1 | inactive |
| O=C(/C=C/c1ccco1)NC(=S)Nc1ccccc1Br | inactive |
| CCOc1ccc(OCC)c(NC(=O)CCS(=O)(=O)c2ccc(C)cc2)c1 | inactive |
| COC(=O)c1ccccc1NC(=O)C1CCN(C(=O)N2CCOc3ccccc32)CC1 | inactive |
| CCN(CC(=O)NC(=O)NCc1ccccc1)Cc1nc2ccccc2c(=O)[nH]1 | 17.7 µM (active) |
| CCN(CC(=O)Nc1ccc(S(=O)(=O)N2CCCC2)cc1)CC(=O)Nc1cccc(OC)c1 | 5 µM (active) |
| OCCN1CCN(C(=S)c2ccc(-c3ccccc3)cc2)CC1 | 11.2 µM (active) |
| CC(=O)c1ccc(N2CCN(S(=O)(=O)c3ccc4c(c3)CC(=O)N4C)CC2)cc1 | inactive |
| O=C(O)C(c1ccccc1)N1C(=O)/C(=C\c2ccc(-c3cccc(Cl)c3)o2)SC1=S (centres undefined) | inactive |
| COc1ccccc1CC(=O)Nc1ccc(S(=O)(=O)N2CCCC2)cc1 | inactive |

Source: PubChem BioAssay AID2451 (National Center for Advancing Translational Sciences (NCATS), 2010)
